# Measured values taken from PubChem BioAssay (NCATS).
# Inconclusive results are not listed. A call without a number means that no potency is given here. The source made the active and inactive calls. Calls follow the shape of the dose curve; as a rule, active = well fitted inhibition curve with a large enough effect; inconclusive = small, poorly fitted or top-dose-only effect; inactive = no such curve, though single readings can be large or run the other way.
# Assay: Counterscreen qHTS for small molecule stabilizers of the endoplasmic reticulum resident proteome: GLuc-NoTag assay (AID 1508627)
# Conditions: Gaussia luciferase NoTag secretion counterscreen, luminescence, thapsigargin 100 nM for final 4 h; series mostly up to 76.4 µM
# Summary of the method: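 Counterscreen line: SH-SY5Y-GLuc-NoTag cells, treated with compound 19 hr before a 4 hr, 100 nM thapsigargin calcium depletion. Secreted Gaussia luciferase in the medium was measured by luminescence after coelenterazine was added (0.07x final), with cells unlysed.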
# Potency is read from the fitted curve at half-maximal effect.
row,SMILES,Potency
1,O=c1ccn([C@@H]2O[C@H](CO)[C@H](O)[C@H]2O)c(=O)[nH]1,inactive
2,O=C1c2ccccc2-[n+]2ccc3c([nH]c4ccccc43)c21,2 µM (active)
3,CC[C@H]1OC(=O)[C@H](C)[C@@H](O[C@H]2C[C@@](C)(OC)[C@@H](O)[C@H](C)O2)[C@H](C)[C@@H](O[C@@H]2O[C@H](C)C[C@H](N(C)C)[C@@H]2O)[C@](C)(O)C[C@@H](C)CN(C)[C@H](C)[C@@H](O)[C@]1(C)O,inactive
4,C=C1C(=O)OC2C=C(C)CCC=C(C)CCC12 (centres undefined),inactive
